The other results are listed elsewhere or left out. Active and inactive are the calls of the source. Unless noted, no stated cut-off is given here; in the data, active means response below about 75% or above about 130%; inactive means in between.

Results on nine compounds are retold here after PubChem BioAssay.

Assay [1] addresses Regulator of G-protein signaling 16 (Homo sapiens) (UniProt O15492). Nature of the assay: small molecules altering RGS protein interactions with GNAO1 – biochemical, multiplexed beads, flow cytometry, RGS4/7/8/16/19, primary screen (AID 1504).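 Further: fluorescently labeled Galpha-o bound to GDP with aluminium fluoride binding biotinylated RGS beads.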 As to conditions: multiplexed bead flow cytometry, measured here: RGS16 interaction, at 10 µM.
Assay [2] has as its target Regulator of G-protein signaling 19 (Homo sapiens) (UniProt P49795). Described as above. As to conditions: multiplexed bead flow cytometry, measured here: RGS19 interaction, at 10 µM.
Assay [3] has as its target Regulator of G-protein signaling 7 (Homo sapiens) (UniProt P49802). The description is as above. As to conditions: multiplexed bead flow cytometry, measured here: RGS7 interaction, at 10 µM.
The target of assay [4] is Regulator of G-protein signaling 8 (Homo sapiens) (UniProt P57771). The description is as above. The following applies: multiplexed bead flow cytometry, measured here: RGS8 interaction, at 10 µM.
Assay [5] can be described thus: interference with biotin-avidin bead interaction – biochemical, flow cytometry, bead-based, counter-screen for RGS protein interaction modulators (AID 1783;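 active means inhibition above 50%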;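 further: median green fluorescence of gated singlet beads compared with DMSO control wells; 0% = DMSO wells and 100% = complete loss of bead fluorescence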). The following applies: streptavidin beads, fluorescein-biotin binding; at 10 µM, stronger effect = higher value.
The target of assay [6] is Guanine nucleotide-binding protein G(o) subunit alpha (Homo sapiens) (UniProt P09471). Nature of the assay: retest of RGS8-Galphao interaction hits – biochemical, multiplexed bead flow cytometry, single concentration, confirmation (AID 1836; in the data active means binding response below about 72% or above about 130%; inactive means in between;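 further: Galphao activated as GDP AlF4 complex before binding bead RGS8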). The following applies: bead-based flow cytometry RGS8-Galphao binding, fluorescence; at 10 µM; actives lie on both sides.
Chain of Guanine nucleotide-binding protein G(o) subunit alpha (Homo sapiens) (P09471 whole entry, looked up): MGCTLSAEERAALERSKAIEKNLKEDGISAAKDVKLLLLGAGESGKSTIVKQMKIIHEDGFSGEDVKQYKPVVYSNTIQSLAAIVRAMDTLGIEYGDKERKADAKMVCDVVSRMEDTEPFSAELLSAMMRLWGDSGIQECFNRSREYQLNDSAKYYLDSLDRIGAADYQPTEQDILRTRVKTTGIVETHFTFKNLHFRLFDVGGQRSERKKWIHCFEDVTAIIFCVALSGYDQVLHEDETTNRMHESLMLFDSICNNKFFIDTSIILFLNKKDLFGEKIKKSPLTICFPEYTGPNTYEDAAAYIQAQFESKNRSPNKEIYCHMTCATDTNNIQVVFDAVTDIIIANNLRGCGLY
Assay [7] has the same target. Nature of the assay: retest of RGS7-Galphao interaction hits – biochemical, multiplexed bead flow cytometry, single concentration, confirmation (AID 1837).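 Further: fluorescent Galphao activated with GDP and aluminum fluoride binding bead-coupled RGS7.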 As to conditions: bead-based flow cytometry RGS7-Galphao binding; at 10 µM; actives lie on both sides.
For assay [8], the target named is Regulator of G-protein signaling 16 (Homo sapiens) + Guanine nucleotide-binding protein G(o) subunit alpha (Homo sapiens) (UniProt O15492+P09471). Nature of the assay: RGS16 and Galphao interaction regulators – biochemical, single concentration, multiplexed bead flow cytometry, confirmation (AID 1838; in the data active means response below about 74% or above about 130%; inactive means in between;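 further: Galphao activated as the GDP aluminium fluoride complex binding bead-coupled RGS16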). As to conditions: bead-based flow cytometry, at 10 µM, actives lie on both sides.
Chain of Regulator of G-protein signaling 16 (Homo sapiens) + Guanine nucleotide-binding protein G(o) subunit alpha (Homo sapiens) (O15492 whole entry, looked up): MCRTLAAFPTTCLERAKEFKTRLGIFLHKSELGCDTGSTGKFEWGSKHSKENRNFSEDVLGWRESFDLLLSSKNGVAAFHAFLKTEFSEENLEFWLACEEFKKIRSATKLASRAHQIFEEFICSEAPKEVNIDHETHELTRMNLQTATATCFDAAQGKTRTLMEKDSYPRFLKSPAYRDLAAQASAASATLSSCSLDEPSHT
Chain of Regulator of G-protein signaling 16 (Homo sapiens) + Guanine nucleotide-binding protein G(o) subunit alpha (Homo sapiens) (P09471 whole entry, looked up): as the sequence (P09471 whole entry, looked up) above

Assay [9] has as its target Guanine nucleotide-binding protein G(o) subunit alpha (Homo sapiens) (UniProt P09471). Nature of the assay: RGS4 and Galphao interaction regulators – biochemical, single concentration, multiplexed bead flow cytometry, confirmation (AID 1840; in the data active means binding response below about 74% or above about 130%; inactive means in between). As to conditions: at 10 µM, actives lie on both sides.
The target in assay [10] is Guanine nucleotide-binding protein G(o) subunit alpha (Homo sapiens) + Regulator of G-protein signaling 19 (Homo sapiens) (UniProt P09471+P49795). Nature of the assay: RGS19 interaction with Gαo, hit retest – biochemical, single point, multiplexed bead flow cytometry, confirmation (AID 1841; in the data active means response below about 50% or above about 160%; inactive means in between;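 further: 100% = no compound control and 0% = blank background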). As to conditions: bead-based flow cytometry RGS19-Galphao binding; at 10 µM; actives lie on both sides.
Chain of Guanine nucleotide-binding protein G(o) subunit alpha (Homo sapiens) + Regulator of G-protein signaling 19 (Homo sapiens) (P09471 whole entry, looked up): as above
Chain of Guanine nucleotide-binding protein G(o) subunit alpha (Homo sapiens) + Regulator of G-protein signaling 19 (Homo sapiens) (P49795 whole entry, looked up): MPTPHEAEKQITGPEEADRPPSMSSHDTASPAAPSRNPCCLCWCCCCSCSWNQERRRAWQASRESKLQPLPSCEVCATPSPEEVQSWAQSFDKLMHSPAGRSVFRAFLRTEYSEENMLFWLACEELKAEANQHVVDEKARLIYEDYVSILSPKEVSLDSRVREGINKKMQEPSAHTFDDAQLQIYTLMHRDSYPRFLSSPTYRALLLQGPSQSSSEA

`CCC(=O)Nc1c(S(=O)(=O)c2ccccc2)c2nc3ccccc3nc2n1Cc1ccccc1`: the RGS16–Galpha-o binding response in assay [1] stood at 13.9%. In assay [2], the RGS19–Galpha-o binding response was determined as 285%. The RGS7–Galpha-o binding response in assay [3] was determined as 87.2%. Moreover, the RGS8–Galpha-o binding response in assay [4] came out at 70.1%. Moreover, the inhibition in assay [5] was -0.3% (inactive). For the same compound, the binding response (% of control) in assay [6] and in [9] was 103% (inactive) throughout. Moreover, the figures for the response (percent of control binding) in assay [7] and in assay [10] were 99.2% (inactive) and 101% (inactive), respectively. Further, the response (% of control binding) in assay [8] is 104% (inactive).
On to `Cc1ccc(-n2c(SCC(=O)Nc3ncc(Cl)cc3Cl)nc3ccccc32)cc1`, for which the RGS16–Galpha-o binding response in assay [1] was 13.7%. Further, in assay [2], the RGS19–Galpha-o binding response came to 134%. Besides, the RGS7–Galpha-o binding response in assay [3] is 83.7%. In assay [4], this compound returned an RGS8–Galpha-o binding response of 76.9%. Also, in [5], the inhibition is 1% (inactive). The results for the binding response (% of control) in [6] and in [9] were 103% (inactive) and 104% (inactive), respectively. The response (percent of control binding) is 105% (inactive) in [7] and 113% (inactive) in assay [10]. In addition, in assay [8], the response (% of control binding) was 103% (inactive).
As to `CC(C)(C)NC(=O)c1cccc(NC(=O)Cc2ccc(Br)cc2)c1`, in [1], the RGS16–Galpha-o binding response is -3.28%. The RGS19–Galpha-o binding response in [2] turned out to be 121%. In [3], the RGS7–Galpha-o binding response stood at 76.6%. In [4], this compound showed an RGS8–Galpha-o binding response of 70.2%. Also, the inhibition in [5] is 1% (inactive). Moreover, the figures for the binding response (% of control) in [6] and in assay [9] were 103% (inactive) and 100% (inactive), respectively. Moreover, the response (percent of control binding) in assay [7] was 100% (inactive); in [10], 115% (inactive). Also, in [8], the response (% of control binding) was 99.4% (inactive).
Turning to `CCOC(=O)c1oc2c(CN3CCN(C)CC3)c(O)ccc2c(=O)c1-c1ccc(Br)cc1`, in assay [1], the RGS16–Galpha-o binding response is 142%. Also, in [2], the RGS19–Galpha-o binding response is 79.7%. Further, the RGS7–Galpha-o binding response in assay [3] was 318%. In assay [4], this compound had an RGS8–Galpha-o binding response of 107%. The inhibition in [5] was -0.6% (inactive). For the same compound, the binding response (% of control) is 97.5% (inactive) in [6] and 96.9% (inactive) in assay [9]. In addition, the response (percent of control binding) was 95.5% (inactive) in [7] and 92.8% (inactive) in assay [10]. In assay [8], the response (% of control binding) was 98.4% (inactive).
Turning to `O=[N+]([O-])C(=c1ccc2c(c1)N1C3=C(CCCC3)CC3CCCCC31N=2)[N+](=O)[O-]` (stereo not drawn), the RGS16–Galpha-o binding response in assay [1] was 20.9%. This compound showed an RGS19–Galpha-o binding response in assay [2] of 357%. Also, in assay [3], the RGS7–Galpha-o binding response is -195%. Further, the RGS8–Galpha-o binding response in assay [4] came to 43.8%.
Turning to `CCCn1c(C)cc(C(=O)COC(=O)c2c(C)nn(-c3ccccc3)c2C)c1C`, in assay [1], the RGS16–Galpha-o binding response is -33.9%. The compound also had an RGS19–Galpha-o binding response in assay [2] of 99.6%. Moreover, the RGS7–Galpha-o binding response in [3] came out at 81.9%. For the same compound, the RGS8–Galpha-o binding response in assay [4] was 83.8%. Also, the inhibition in [5] is 1.1% (inactive). Also, the binding response (% of control) in assay [6] is 105% (inactive); in assay [9], 104% (inactive). Also, the response (percent of control binding) in [7] is 104% (inactive); in [10], 110% (inactive). The response (% of control binding) in assay [8] is 103% (inactive).
`CN(CC(=O)NC1CCCCC1)S(=O)(=O)c1cccc2cccnc12`: the RGS16–Galpha-o binding response in [1] is 94.7%. Also, the RGS19–Galpha-o binding response in [2] came to 114%. The RGS7–Galpha-o binding response in assay [3] amounted to 241%. Moreover, the RGS8–Galpha-o binding response in assay [4] is 89.3%.
`Cc1ccccc1NC(=S)N(CCCN1CCOCC1)Cc1cccs1`: the RGS16–Galpha-o binding response in assay [1] was found to be 181%. The compound also showed an RGS19–Galpha-o binding response in [2] of 80%. Also, the RGS7–Galpha-o binding response in assay [3] was found to be 106%. In assay [4], this compound had an RGS8–Galpha-o binding response of 118%. In assay [5], the inhibition was 2.8% (inactive). Further, the binding response (% of control) in [6] was 104% (inactive); in assay [9], 102% (inactive). Further, the figures for the response (percent of control binding) in assay [7] and in assay [10] were 102% (inactive) and 107% (inactive), respectively. In addition, the response (% of control binding) in assay [8] is 104% (inactive).
Take `Oc1ccc(-c2onc3ccc(Cl)cc23)cc1`: the RGS16–Galpha-o binding response in [1] came out at 415%. In addition, the RGS19–Galpha-o binding response in assay [2] was 108%. Moreover, the RGS7–Galpha-o binding response in assay [3] amounted to 110%. Further, in assay [4], the RGS8–Galpha-o binding response was 144%. Further, in [5], the inhibition is 0% (inactive). For the same compound, the binding response (% of control) is 92.4% (inactive) in assay [6] and 89% (inactive) in [9]. The response (percent of control binding) was 89.7% (inactive) in assay [7] and 79.4% (inactive) in assay [10]. The response (% of control binding) in [8] is 91.4% (inactive).
